Compounds with a hit are over-represented: about 6.8% of the library has one in this group of screens.
C diff growth = inhibitors of Clostridium difficile growth; Clostridium difficile clinical isolate growth, OD600, 24 h; hits give low values; growth activity, negative = inhibition, % at 16 µg/mL (by protocol); actives 0.25% (n = 86,000);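 active = mean growth activity at or below -80% and every replicate also at or below -80%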
T cruzi growth = T. cruzi proliferation inhibition; T. cruzi beta-gal in NIH3T3, GalScreen luminescence, 90 h; inhibition, % at 8.34 µM; actives 5.9% (n = 77,000); AID 624255;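 active = mean inhibition above about 93%, with at least 55% of replicates each passing it, limit read from the data, passing the limit was not always enough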
Pf Dd2 inh = blocks growth of Plasmodium falciparum Dd2 parasites; activity change, % at 10 µM; actives 2.3% (n = 94,000); AID 1159554; P. falciparum Dd2 growth, SYBR Green, 72 h; hits give low values; in the data active = activity change below about -80%
Of the large screens only hits and unclear results are named; the others gave an inactive call.

C[C@H]1CN([C@@H](C)CO)C(=O)Cc2cc(NC(=O)Cc3ccccc3)ccc2O[C@H]1CN(C)Cc1ccc(C(=O)Nc2ccccc2N)cc1	Pf Dd2 inh -86.5 (no result: T cruzi growth)
C[C@@H]1CN([C@H](C)CO)C(=O)c2cc(/C=C/c3ccccc3)cnc2O[C@@H]1CN(C)S(=O)(=O)c1ccccc1	none
CCCN(C)C[C@H]1Oc2cc(/C=C/c3ccccc3)ccc2S(=O)(=O)N([C@H](C)CO)C[C@H]1C	none (no result: T cruzi growth)
COCC(=O)Nc1ccc2c(c1)C(=O)N(C)C[C@@H](OC)[C@H](C)CN(Cc1cc(F)ccc1F)[C@H](C)CO2	none (no result: C diff growth)
C[C@H](CO)N1C[C@H](C)[C@@H](CN(C)Cc2ccccc2)OCCCC[C@H](C)Oc2ccc(NC(=O)Nc3cccc4ccccc34)cc2C1=O	none (no result: T cruzi growth)
C[C@H]1CN([C@@H](C)CO)S(=O)(=O)c2ccc(-c3ccc(F)cc3)cc2O[C@@H]1CN(C)Cc1cccc(F)c1	none
C[C@H]1CN([C@@H](C)CO)C(=O)Cc2cc(NS(=O)(=O)c3cccs3)ccc2O[C@H]1CN(C)C(=O)NC1CCCCC1	none
Cc1ccc(S(=O)(=O)N(C)C[C@H]2Oc3c(NC(=O)CCCCCC(=O)Nc4ccccc4N)cccc3C(=O)N([C@H](C)CO)C[C@H]2C)cc1	Pf Dd2 inh -89.8 (no result: T cruzi growth)
C[C@H](CO)N1C[C@H](C)[C@@H](CN(C)C(=O)NC2CCCCC2)Oc2ncc(/C=C/c3ccccc3)cc2C1=O	Pf Dd2 inh -84 (no result: T cruzi growth)
C[C@@H]1CCCCO[C@H](CN(C)CC2CCCCC2)[C@@H](C)CN([C@H](C)CO)C(=O)c2cc(NC(=O)Nc3ccc(F)cc3)ccc2O1	none
C[C@@H]1CN([C@@H](C)CO)C(=O)c2cccc(NC(=O)c3ccc(-c4nccs4)cc3)c2O[C@H]1CN(C)Cc1ccc(C(=O)Nc2ccccc2N)cc1	Pf Dd2 inh -93
COc1ccccc1-c1ccc2c(c1)O[C@@H](CN(C)C)[C@H](C)CN([C@@H](C)CO)S2(=O)=O	none
COc1cccc(C(=O)Nc2ccc3c(c2)C(=O)N(C)[C@H]2CC[C@@H](CC(=O)NCc4ccc(F)cc4)O[C@@H]2CO3)c1	none
C[C@@H]1CN([C@H](C)CO)C(=O)c2cccc(NC(=O)CCCCCC(=O)Nc3ccccc3N)c2O[C@@H]1CN(C)C(=O)Nc1ccc(F)cc1	Pf Dd2 inh -86 (no result: T cruzi growth)
C[C@@H]1CN([C@H](C)CO)C(=O)c2c(c3ccccc3n2C)-c2ccccc2CO[C@@H]1CN(C)C(=O)Nc1ccc(-c2ccccc2)cc1	Pf Dd2 inh -82.6 (no result: T cruzi growth)
COc1ccc(S(=O)(=O)N(C)C[C@H]2OCCCC[C@@H](C)Oc3ccc(NC(=O)c4ccccc4)cc3C(=O)N([C@@H](C)CO)C[C@@H]2C)cc1	Pf Dd2 inh -83
COc1cccc(C#Cc2ccc3c(c2)O[C@@H](CN(C)C(C)=O)[C@@H](C)CN([C@@H](C)CO)S3(=O)=O)c1	none
Cc1noc(C)c1S(=O)(=O)N(C)C[C@H]1OCCCC[C@@H](C)Oc2ccc(NC(=O)CCCN(C)C)cc2C(=O)N([C@@H](C)CO)C[C@H]1C	none
COc1ccc2c3c([nH]c2c1)[C@H](CO)N(CC1CC1)CC31CCN(Cc2ccccc2F)CC1	Pf Dd2 inh -85 (no result: T cruzi growth)
C[C@@H](NC(=O)C[C@H]1CC[C@H](NC(=O)c2cccnc2)[C@@H](CO)O1)c1ccccc1	none (no result: C diff growth)
C[C@@H]1CCCCO[C@@H](CN(C)S(=O)(=O)c2ccc(Cl)cc2)[C@@H](C)CN([C@@H](C)CO)C(=O)c2cc(NC(=O)Nc3ccc(F)cc3)ccc2O1	none
COc1ccc(CN(C)C[C@@H]2Oc3c(NC(=O)CCCCCC(=O)Nc4ccccc4N)cccc3C(=O)N([C@@H](C)CO)C[C@H]2C)cc1	Pf Dd2 inh -90 (no result: T cruzi growth)
COc1ccc(NC(=O)N(C)C[C@H]2Oc3c(NC(=O)CCCCCC(=O)Nc4ccccc4N)cccc3C(=O)N([C@@H](C)CO)C[C@@H]2C)cc1	none (no result: T cruzi growth)
C[C@@H]1CN([C@H](C)CO)C(=O)c2cccc(NC(=O)c3ccc(-c4nccs4)cc3)c2O[C@H]1CN(C)Cc1ccc(C(F)(F)F)cc1	Pf Dd2 inh -91 (no result: C diff growth)
C[C@H]1CCCCO[C@@H](CN(C)C(=O)C2CCCCC2)[C@@H](C)CN([C@@H](C)CO)C(=O)c2cc(NC(=O)Nc3ccccc3)ccc2O1	Pf Dd2 inh -88
CCCNC(=O)N1CCC2(CC1)CN(Cc1ccc(F)cc1)[C@@H](CO)c1[nH]c3cc(OC)ccc3c12	Pf Dd2 inh -88 (no result: T cruzi growth)
C[C@H](CO)N1C[C@H](C)[C@@H](CN(C)C(=O)Cc2cccnc2)Oc2cc(C#Cc3ccccc3F)ccc2S1(=O)=O	Pf Dd2 inh -84 (no result: T cruzi growth)
CC(C)NC(=O)N(C)C[C@@H]1Oc2c(NC(=O)c3ccc(-c4nccs4)cc3)cccc2C(=O)N([C@@H](C)CO)C[C@@H]1C	none
CC(C)NC(=O)Nc1cccc2c1O[C@H](CN(C)Cc1ccc(-c3ccccc3)cc1)[C@@H](C)CN([C@@H](C)CO)C2=O	none
O=C(NC[C@H]1[C@@H](c2ccccc2)[C@@H](CO)N1CC1CCCC1)c1ccccc1	none
CN(C)C(=O)C[C@H]1C[C@@H]2c3cc(NS(=O)(=O)c4ccc(F)cc4)ccc3O[C@@H]2[C@H](CO)O1	none
C[C@@H]1CN([C@@H](C)CO)C(=O)c2cc(C#C[C@@H](C)O)cnc2O[C@H]1CN(C)Cc1ccc(-c2ccccc2)cc1	none (no result: T cruzi growth)
C[C@@H]1CN([C@@H](C)CO)C(=O)Cc2cc(NC(=O)CCC(F)(F)F)ccc2O[C@@H]1CN(C)S(=O)(=O)c1cn(C)cn1	none
CC=Cc1ccc2n(c1=O)C[C@@H]1[C@@H](CO)[C@H](C(=O)NC3CCC3)N[C@H]21 (mixture of isomers)	none (no result: Pf Dd2 inh)
CC(=O)N(C)C[C@@H]1Oc2cc(C#Cc3cccc(F)c3)ccc2S(=O)(=O)N([C@@H](C)CO)C[C@@H]1C	none
CCCN(C)C[C@H]1OCCCC[C@H](C)Oc2ccc(NC(=O)Nc3cccc4ccccc34)cc2C(=O)N([C@@H](C)CO)C[C@H]1C	Pf Dd2 inh -91
Cc1noc(C)c1NC(=O)Nc1ccc2c(c1)CC(=O)N([C@H](C)CO)C[C@@H](C)[C@@H](CN(C)Cc1ccc(C(=O)O)cc1)O2	none
O=C(C[C@@H]1C=C[C@H](NC(=O)c2cnccn2)[C@@H](CO)O1)NCc1ccccc1F	none (no result: C diff growth)
C[C@@H]1CN([C@@H](C)CO)C(=O)c2cc(-c3ccccc3)cnc2O[C@H]1CN(C)C(=O)Nc1ccccc1F	none
CCC(=O)N1CC[C@@H]2[C@H]1c1cc(-c3ccc(OC)cc3)ccc1N[C@@H]2CO	none
C[C@@H]1CN([C@H](C)CO)C(=O)c2cccc(NC(=O)c3ccc(-c4nccs4)cc3)c2O[C@H]1CN(C)Cc1ccc(C(=O)O)cc1	none
Cc1ccc(S(=O)(=O)Nc2cccc3c2O[C@@H](CN(C)C(=O)Nc2ccc4c(c2)OCO4)[C@@H](C)CN([C@@H](C)CO)C3=O)cc1	none
COc1ccc2c3c([nH]c2c1)[C@@H](CO)N(Cc1ccccc1OC)CC31CCN(C(C)=O)CC1	none (no result: C diff growth, T cruzi growth)
C[C@@H]1CN([C@@H](C)CO)C(=O)c2cc(NC(=O)Nc3ccc(F)cc3)ccc2O[C@@H](C)CCCCO[C@H]1CN(C)CC1CC1	none
